From PubChem BioAssay (NCATS)
Results filed as inconclusive are left out. Activity calls are given as the source filed them. Calls follow the shape of the dose curve; as a rule, active = well fitted curve in the direction sought with a large enough effect; inconclusive = small, poorly fitted or top-dose-only effect, or another doubt; inactive = no such curve, though single readings can be large; an effect the other way counts as inactive or inconclusive.

Experiments:
[1] = test system: Zika virus NS2B-NS3 protease; assay: Primary screen GU AMC qHTS for Zika virus inhibitors (AID 1347154); conditions: Zika NS2B-NS3 unlinked protease, AMC fluorogenic substrate; series mostly up to 54.1 µM; also: nearly all actives have a fitted effect of over 70% in size; also: potency is read from the fitted curve at half-maximal effect;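 as to activity change, negative = inhibition: 0% = no-inhibitor control and -100% = no-enzyme control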
Outline: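 Unlinked Zika NS2B hydrophilic domain/NS3 protease domain noncovalent complex (25 nM final) in 10 mM Tris-HCl pH 8.0, 0.01% Tween 20, with AMC peptide substrate. Fluorescence (ex 340, em 450 nm) change over 15 min, room temperature; percent inhibition fitted to 4-parameter Hill equation.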

Furin (Homo sapiens) = Furin (Homo sapiens) (UniProt P09958); assay: Furin counterscreen qHTS for Zika virus inhibitors (AID 1347149); conditions: furin enzymatic counterscreen, fluorogenic substrate; series mostly up to 57.5 µM; also: nearly all actives have a fitted effect of over 70% in size; also: potency is read from the fitted curve at half-maximal effect;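 as to activity change, negative = inhibition: purified recombinant full-length human furin enzyme at 5 nM; fluorescence gain from furin cutting a BOC-RVRR-AMC peptide substrate over 15 min; top concentration of the series differs between compounds; plate controls were no-inhibitor control for no effect and no-enzyme control for full effect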
Outline: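 Fluorogenic cleavage of BOC-RVRR-AMC (2 microM final, Km ~15 µM) was monitored (ex 340, em 450 nm) at 37C after 15 min RT preincubation of 5 nM furin with compounds in HEPES pH 7.0 buffer with CaCl2 and Triton X-100. Percent inhibition was fitted to a 4-parameter Hill curve.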

[2] = Confirmatory screen GU Rhodamine qHTS for Zika virus inhibitors qHTS (AID 1347157); conditions: purified enzyme assay, Rhodamine110 substrate fluorescence, 15 min; series mostly up to 114 µM; also: potency is read from the fitted curve at half-maximal effect; nearly all actives have a fitted effect of over 70% in size
Outline: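 Percent inhibition derives from the 15-min fluorescence change (ex 480, em 540 nm), normalized to no-enzyme and no-inhibitor wells. Reactions contained 25 nM NS2B-NS3 complex and 1.5 microM substrate in 10 mM Tris-HCl pH 8.0.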

[3] = Confirmatory screen NINDS Rhodamine qHTS for Zika virus inhibitors (AID 1347161); conditions: purified enzyme assay, Rhodamine110 substrate fluorescence, 15 min; series mostly up to 114 µM; also: potency is read from the fitted curve at half-maximal effect; nearly all actives have a fitted effect of over 60% in size
Outline: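 Kinetic fluorescence (Ex 480 nm, Em 540 nm) over 15 min with 1.5 microM Rhodamine110 peptide and 25 nM linked protease.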

[4] = target: N-terminal Xaa-Pro-Lys N-methyltransferase 1 (Homo sapiens) (UniProt Q9BV86); assay: qHTS Assay for Inhibitors of N-terminal methyltransferase 1 (NTMT1): LOPAC validation of the NTMT1 SAHH-coupled ThioGlo3 Assay (AID 1347143); conditions: recombinant NTMT1, SAHH-coupled ThioGlo3 fluorescence; series mostly up to 114 µM; also: % is scaled to controls: 0 for no effect and ±100 for the full control effect; nearly all actives have a fitted effect of over 70% in size
Outline: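 Fluorescence read-out (excitation 340nm, emission 450nm) of SAH-derived thiol, measured via SAHH coupling and ThioGlo3, taken immediately and after a 30 min room-temperature reaction, then normalized to the background read. Enzyme: NTMT1 at 125nM; cofactor SAM 100uM in the added reagent.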

[5] = test system: Zika virus NS2B-NS3 protease (unlinked); assay: Optimization of GU AMC qHTS for Zika virus inhibitors: Unlinked NS2B-NS3 protease assay (AID 1347151); conditions: recombinant ZIKV NS2B-NS3 protease, fluorogenic AMC substrate; series mostly up to 52.5 µM;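 also: 0% = no-inhibitor control and -100% = no-enzyme control; nearly all actives have a fitted effect of over 80% in size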
Outline: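 Fluorescence gain (340/450 nm) over 15 min at room temperature, ~20% conversion, gave percent inhibition fitted to a 4-parameter Hill equation; enzyme was unlinked NS2B-NS3 (25 nM final), pH 8.0 Tris buffer.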

[6] = qHTS of pediatric cancer cell lines to identify multiple opportunities for drug repurposing: Confirmatory screen for NB-EBc1 cells (AID 1347115); conditions: NB-EBc1 neuroblastoma cells, viability (cytotoxicity); series mostly up to 45.9 µM;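 also: cells exposed to compound for 48 h before the viability read; nearly all actives have a fitted effect of over 45% in size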; also: potency is read from the fitted curve at half-maximal effect; as to activity change, negative = cytotoxic: % is scaled to controls: 0 for no effect and ±100 for the full control effect
Outline: (§1)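 Cells (500-1,000/well) in growth media were settled 5 h at 37 degrees C, then given compounds for 48 h. Viability was read as CellTiter-Glo luminescence. Primary runs used MIPE at 11 points (0.78 nM-46 µM) and NPC at 8 points (0.59 nM-46 µM); follow-ups used 11 points.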

[7] = qHTS of pediatric cancer cell lines to identify multiple opportunities for drug repurposing: Confirmatory screen for control Hh wild type fibroblast cells (AID 1347121); conditions: viability qHTS; series mostly up to 45.9 µM
Outline: as §1

[8] = qHTS of pediatric cancer cell lines to identify multiple opportunities for drug repurposing: Confirmatory screen for Rh41 cells (AID 1347123); conditions: Rh41 rhabdomyosarcoma cells, viability/cytotoxicity qHTS; series mostly up to 45.9 µM;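 also: 48 h compound exposure; nearly all actives have a fitted effect of over 60% in size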; also: potency is read from the fitted curve at half-maximal effect;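 as to activity change, negative = cytotoxic: plate controls were DMSO for no effect and bortezomib for full effect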
Outline: as §1

[9] = qHTS of pediatric cancer cell lines to identify multiple opportunities for drug repurposing: Confirmatory screen for SJ-GBM2 cells (AID 1347116); conditions: SJ-GBM2 glioblastoma cells, viability; series mostly up to 45.9 µM; also: nearly all actives have a fitted effect of over 60% in size; also: potency is read from the fitted curve at half-maximal effect;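 as to activity change, negative = cytotoxic: plate controls were DMSO for no effect and bortezomib for full effect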
Outline: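 Viability measured as metabolically active cells via CellTiter-Glo luminescence following 48 hours of compound exposure, 11-point dilutions in confirmatory testing. 500-1,000 cells/well plated 5 hours before dosing; controls were DMSO and 2.3 µM bortezomib.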

[10] = qHTS of pediatric cancer cell lines to identify multiple opportunities for drug repurposing: Confirmatory screen for Rh18 cells (AID 1347125); conditions: Rh18 rhabdomyosarcoma cells, viability; series mostly up to 45.9 µM; also: nearly all actives have a fitted effect of over 55% in size; also: potency is read from the fitted curve at half-maximal effect; as to activity change, negative = cytotoxic: % is scaled to controls: 0 for no effect and ±100 for the full control effect
Outline: as §1

[11] = qHTS of pediatric cancer cell lines to identify multiple opportunities for drug repurposing: Confirmatory screen for Rh30 cells (AID 1347126); conditions: Rh30 rhabdomyosarcoma cell viability; series mostly up to 45.9 µM; also: nearly all actives have a fitted effect of over 55% in size; also: potency is read from the fitted curve at half-maximal effect; as to activity change, negative = cytotoxic: % is scaled to controls: 0 for no effect and ±100 for the full control effect
Outline: as §1

[12] = qHTS of pediatric cancer cell lines to identify multiple opportunities for drug repurposing: Confirmatory screen for OHS-50 cells (AID 1347128); conditions: OHS-50 osteosarcoma cells viability; series mostly up to 45.9 µM;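 also: compound exposure lasted 48 h at 37 degrees C; nearly all actives have a fitted effect of over 55% in size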; also: potency is read from the fitted curve at half-maximal effect; as to activity change, negative = cytotoxic: % is scaled to controls: 0 for no effect and ±100 for the full control effect
Outline: as §1

[13] = qHTS of pediatric cancer cell lines to identify multiple opportunities for drug repurposing: Confirmatory screen for TC32 cells (AID 1347118); conditions: TC32 Ewing sarcoma cells viability qHTS; series mostly up to 0.556 µM;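 also: cells exposed to compound for 48 h before the read; nearly all actives have a fitted effect of over 65% in size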; also: potency is read from the fitted curve at half-maximal effect
Outline: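 Measured quantity: luminescence from CellTiter-Glo, reflecting metabolically active TC32 cells following 48 h of compound. Curves came straight from multi-point titrations, with 8 or 11 points in primary and 11 in confirmatory screening.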

[14] = qHTS of pediatric cancer cell lines to identify multiple opportunities for drug repurposing: Confirmatory screen for Saos-2 cells (AID 1347127); conditions: Saos-2 osteosarcoma cell viability; series mostly up to 45.9 µM; also: nearly all actives have a fitted effect of over 60% in size; also: potency is read from the fitted curve at half-maximal effect;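 as to activity change, negative = cytotoxic: plate controls were DMSO for no effect and bortezomib for full effect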
Outline: as §1

[15] = test system: Zika virus NS2B-NS3 protease (linked construct); assay: Confirmatory screen NINDS AMC qHTS for Zika virus inhibitors (AID 1347152); conditions: Purified linked NS2B-NS3, AMC substrate fluorescence
Outline: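 IC50s from 4-parameter Hill fits of percent inhibition, based on AMC fluorescence gain (340/450 nm) over 15 min with 10 microM Bz-Nle-KRR-AMC. Enzyme: 1 nM linked NS2B-NS3 in Tris-HCl pH 8.0; 15-min compound preincubation.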

[16] = test system: Zika virus NS2B-NS3 protease (unlinked complex); assay: Confirmatory screen GU AMC qHTS for Zika virus inhibitors (AID 1347153); conditions: Recombinant NS2B-NS3 protease, AMC substrate fluorescence
Outline: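 Unlinked enzyme 25 nM, Tris pH 8.0/0.01% Tween 20; cpd 15 min RT, dark; + AMC substrate 10 µM (Km 18.3 µM); 340/450 nm read at t0 and 15 min; % inhibition → 4-param fit.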

[17] = ZIKV-mCherry secondary qHTS for Zika virus inhibitors (AID 1347158); conditions: Vero cells, ZIKV-mCherry infection imaging, 48-72 h; series mostly up to 32.6 µM; also: top concentration of the series differs between compounds
Outline: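 Vero, 5,000 cells/well, o/n 37 °C; cpd pin-transferred in DMSO; ZIKV-mCherry MOI 1, 48-72 h 37 °C; 32% PFA stock fix, Hoechst; imaged 10x DAPI/mCherry; mCherry+ threshold 450 RFU; % infection.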

Sequence of Furin (Homo sapiens) (P09958 whole entry, looked up): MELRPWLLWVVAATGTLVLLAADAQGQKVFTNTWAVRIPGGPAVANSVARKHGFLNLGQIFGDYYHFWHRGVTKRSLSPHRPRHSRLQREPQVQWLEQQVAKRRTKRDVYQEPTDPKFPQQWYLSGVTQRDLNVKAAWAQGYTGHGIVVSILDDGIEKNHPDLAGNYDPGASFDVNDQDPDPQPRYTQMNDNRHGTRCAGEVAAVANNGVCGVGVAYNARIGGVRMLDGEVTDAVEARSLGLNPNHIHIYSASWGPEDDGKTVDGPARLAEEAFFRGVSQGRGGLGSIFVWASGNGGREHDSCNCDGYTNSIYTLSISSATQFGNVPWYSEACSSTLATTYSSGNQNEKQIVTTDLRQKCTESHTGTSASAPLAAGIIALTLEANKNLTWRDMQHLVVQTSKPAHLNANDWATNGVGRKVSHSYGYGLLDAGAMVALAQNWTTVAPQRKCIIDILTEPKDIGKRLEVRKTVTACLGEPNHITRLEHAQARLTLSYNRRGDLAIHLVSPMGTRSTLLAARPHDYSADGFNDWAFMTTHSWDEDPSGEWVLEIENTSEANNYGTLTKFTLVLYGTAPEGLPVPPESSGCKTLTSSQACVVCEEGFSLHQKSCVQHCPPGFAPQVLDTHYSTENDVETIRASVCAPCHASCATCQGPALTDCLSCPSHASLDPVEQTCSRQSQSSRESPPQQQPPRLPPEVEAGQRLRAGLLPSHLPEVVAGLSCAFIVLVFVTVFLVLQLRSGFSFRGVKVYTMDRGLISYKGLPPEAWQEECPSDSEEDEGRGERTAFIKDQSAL
Sequence of N-terminal Xaa-Pro-Lys N-methyltransferase 1 (Homo sapiens) (Q9BV86 whole entry, looked up): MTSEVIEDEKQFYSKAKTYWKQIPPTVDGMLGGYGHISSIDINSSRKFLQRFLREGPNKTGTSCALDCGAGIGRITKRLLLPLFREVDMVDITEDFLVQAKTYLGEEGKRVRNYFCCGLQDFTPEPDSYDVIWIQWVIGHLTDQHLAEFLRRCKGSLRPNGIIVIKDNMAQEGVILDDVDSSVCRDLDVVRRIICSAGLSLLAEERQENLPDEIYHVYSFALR

O=C(CCN1CCN2CCCC2C1)N1c2ccccc2Sc2ccc(Cl)cc21 (stereo not drawn)
inactive: Potency [1]

CC(C)=CCOc1ccc(/C=C/C(=O)c2ccc(OCC=C(C)C)cc2OCC(=O)O)cc1
active: Potency (Furin (Homo sapiens)) 66.3 µM | Potency [2] 5.62 µM | Potency [3] 6.31 µM

O=[N+]([O-])c1cccc(S(=O)(=O)NCCNS(=O)(=O)c2cccc([N+](=O)[O-])c2)c1
inactive: Potency [1]

Nc1nc(N)c(-c2ccccc2)s1
inactive: Potency [1]

CCOC(=O)[C@H](CCc1ccccc1)N[C@@H](C)C(=O)N1[C@H](C(=O)O)C[C@H]2CCCC[C@@H]21
inactive: outcome [4] | outcome [5]

C=C[C@@]1(C)CC(=O)[C@]2(O)[C@@]3(C)[C@@H](O)CCC(C)(C)[C@@H]3[C@H](O)[C@H](OC(C)=O)[C@@]2(C)O1
inactive: Potency [6] | Potency [7] | Potency [8] | Potency [1]

NC(N)=NN=C(/C=C/c1ccc([N+](=O)[O-])o1)/C=C/c1ccc([N+](=O)[O-])o1
active: Potency [9] 2.93 µM | Potency [8] 1.65 µM | Potency [10] 4.65 µM | Potency [11] 2.08 µM | Potency [12] 5.22 µM

CCN(CC)CCOc1ccc2c(c1)C(=O)c1cc(OCCN(CC)CC)ccc1-2
inactive: Potency [7] | Potency [14] | Potency [1]
active: Potency [13] 9.27 µM | Potency [8] 23.3 µM

CCc1oc2ccccc2c1C(=O)c1cc(Br)c(O)c(Br)c1
active: Potency (Furin (Homo sapiens)) 24.1 µM | Potency [15] 9.61 µM | Potency [16] 17.1 µM | Potency [1] 10.6 µM | Potency [3] 1.75 µM

CN(C)C(=O)Nc1ccc(Cl)c(Cl)c1
inactive: Potency [1]
active: Potency [6] 23.3 µM

CCC(CC)(CC(=O)Nc1cccc(/C=C/c2nc(C3CCC3)cs2)c1)C(=O)O
active: Potency (Furin (Homo sapiens)) 21.5 µM | Potency [15] 24.1 µM | Potency [3] 22.1 µM
inactive: Potency [1] | outcome [17]

O=C(CN1CCN(Cc2ccc3c(c2)OCO3)CC1)N1c2ccccc2Sc2ccccc21
inactive: Potency [1]

Nc1nc(Cl)nc2c1ncn2[C@@H]1O[C@H](CO)[C@@H](O)[C@@H]1F
inactive: Potency [7] | Potency [1]
active: Potency [9] 0.233 µM | Potency [13] 0.369 µM | Potency [11] 5.22 µM | Potency [14] 0.465 µM

O=C(Oc1cccc2cccnc12)c1ccccc1
active: Potency [8] 8.27 µM
inactive: Potency [9] | Potency [7] | Potency [11] | Potency [1]

CCN[C@@H]1C[C@H](N)[C@@H](OC2OC(CN)=CCC2N)[C@H](O)[C@H]1O[C@H]1OC[C@](C)(O)[C@H](NC)[C@H]1O (stereo partly drawn)
inactive: activity change, negative = cytotoxic [6] -1.08% [at 0.556 µM] | activity change, negative = cytotoxic [9] 5.75% [at 0.556 µM] | Potency [13] | activity, negative = cytotoxic [7] 8.41% [at 0.556 µM] | activity change, negative = cytotoxic [8] 13.6% [at 0.556 µM] | activity change, negative = cytotoxic [10] 4.31% [at 0.556 µM] | activity change, negative = cytotoxic [11] 25.4% [at 0.556 µM] | activity change, negative = cytotoxic [14] 11.1% [at 0.556 µM] | activity change, negative = cytotoxic [12] 3.87% [at 0.556 µM] | activity change, negative = inhibition [1] -3.5% [at 0.59 µM]

C[C@H]1O[C@@H](O[C@H]2CC[C@@]3(C)[C@H](CC[C@@H]4[C@@H]3C[C@@H](O)[C@]3(C)[C@@H](C5=CC(=O)OC5)CC[C@]43O)C2)C[C@H](O)[C@@H]1O[C@H]1C[C@H](O)[C@H](O[C@H]2C[C@H](O)[C@H](O[C@@H]3O[C@H](CO)[C@@H](O)[C@H](O)[C@H]3O)[C@@H](C)O2)[C@@H](C)O1
active: Potency [6] 0.369 µM | Potency [9] 0.465 µM | Potency [13] 0.233 µM | Potency [8] 0.147 µM | Potency [11] 0.414 µM | Potency [14] 0.928 µM | Potency [12] 0.293 µM
inactive: Potency (Furin (Homo sapiens)) | outcome [5] | Potency [1]

C[C@@]12C(=O)OC(=O)[C@]1(C)C1CCC2O1
active: Potency [6] 5.22 µM | Potency [9] 8.27 µM | Potency [13] 3.29 µM | Potency [8] 2.08 µM | Potency [10] 3.29 µM | Potency [11] 3.69 µM | Potency [14] 2.93 µM | Potency [12] 4.65 µM
inactive: Potency [1]

N=C(N)N1CCc2ccccc2C1
inactive: activity change, negative = inhibition [1] 1.62% [at 4.99 µM]

CCCCCCCCCCCCOCCOCCOCCOCCOCCOCCOCCOCCOCCO
inactive: Potency [9] | Potency [10] | Potency [11] | Potency [14] | Potency [12] | Potency [1]

CN=C(N)NCCC[C@H](N)C(=O)O
inactive: outcome [4] | outcome [5] | Potency [1]

CC(C)(C)NC[C@H](O)COc1nsnc1N1CCOCC1
inactive: outcome [5] | Potency [1]

CC1(COc2ccc(CC3SC(=O)NC3=O)cc2)CCCCC1 (stereo not drawn)
inactive: Potency (Furin (Homo sapiens)) | activity change, negative = inhibition [1] 6.2% [at 6.83 µM] | outcome [17]
active: Potency [15] 19.2 µM | Potency [16] 21.5 µM | Potency [3] 3.11 µM
